Records with an inconclusive call do not appear. Active and inactive are the calls of the source. Calls come from the whole dose curve; as a rule, active = well fitted cell-killing curve with a large enough effect; inconclusive = small, poorly fitted or top-dose-only effect; inactive = flat fitted curve, though single readings scatter.
Potency is the fitted concentration of half-maximal effect.

This test is described as follows: DAPI mCherry counterscreen qHTS for Zika virus inhibitors. Note: nearly all actives have a fitted effect of over 55% in size. To be noted: Vero cells, DAPI nuclear count cytotoxicity, imaging 48-72 h, infected with Zika reporter virus, MOI 1; series mostly up to 32.6 µM. The text has this:
Assay Submitters (PI): Avindra Nath, Ph.D., National Institute of Neurological Disorders and Stroke (NINDS), Bethesda, MD Radhakrishnan Padmanabhan, Ph.D., Georgetown University (GU), Washington D.C. Zika Virus causes congenital defects, including microcephaly and is associated with Guillain-Barre syndrome, eningoencephalitis and myelitis in infected adult. […] Using a target-based approach, we hope to establish a screening paradigm to uncover novel, cell-active NS2B-NS3 protease (Zika Virus) specific inhibitors from NCATS' collection of small molecules using qHTS. […] Four assay panel was created to identify potential Zika Virus inhibitors. Namely, (1) GU unlinked NS2B-NS3 AMC tagged protease qHTS, (2) GU unlinked NS2B-NS3 Rhodamine tagged protease qHTS, (3) NINDS linked NS2B-NS3 AMC tagged protease qHTS, (4) NINDS linked NS2B-NS3 Rhodamine tagged protease qHTS. Active compounds were re-acquired and re-screened to confirm inhibition. Inhibitors were further screened against various confirmatory and counterscreens in dose response format. […] A DAPI (mCherry counterscreen) which determine Vero cell cytotoxicity was used to exclude false positive compounds. […] Early Translation Branch (ETB) National Center for Advancing Translational Sciences (NCATS), Rockville, MD National Institute of Health (NIH), Bethesda, Maryland
384 well ZIKV-mCherry & mCherry DAPI counterscreen: We have developed a new orthogonal imaging assay in 384-well plate format, which uses recombinant virus ZIKV-mCherry in Vero cells. Briefly, 30 microL of Vero cells derived from a green monkey cell line, were dispensed by Multidrop Dispenser into a clear solid bottom black 384 well plate (ultracarrier, Perkin Elmer LifeSciences) at a concentration of 5,000 cells per well. The plate was incubated overnight in a CO2 incubator at 37 degrees C. Compounds were delivered as a 126 nL DMSO solution by Kalypsys pintool transfer. Following compound transfer, 10 microL of ZIKV-mCherry was added at an MOI of 1 and incubated in a CO2 incubator for 48-72 hrs at 37 degrees C. After sufficient incubation of infected cells in test plates, 8 microL of 32% PFA was dispensed into assay plates to fix cells and incubated for 20 min at room temperature. Plates were washed 3 times with PBS using BioTek EL406 microplate washer/dispenser. After washing, 30 microL of PBS with 0.01% TX-100 containing Hoechst dye was dispensed into the each well of the plates for nuclear staining. 384-well plates were imaged on an automated, widefield high content imager (INCell 2200, GE Healthcare) using a 10x/0.45 NA lens and standard DAPI (nuclear stain) and mCherry (cy5) excitation and emission filters. The TIFFs were quantitated using the canned Multi Target Analysis protocol (GE Investigator Workstation software v3.7.2). Briefly, nuclei from the DAPI channel were identified using top hat segmentation and a sensitivity setting of 96 and minimum size area of 35 microm2. A recombinant Zika viral infection was monitored in the Cy5 channel (cells) using a 2 microm collar dilation from the nuclear bitmap. mCherry objects with an average nuclear RFU intensity above 450 (3 stdev above mean negative control wells) were considered "mcherry positive" and data was analyzed by percent infection rate.
A general note: Counterscreens check selectivity or assay interference.
Take `O=C(O)c1cc(-n2c(/C=C\c3ccc(F)cc3)nc3ccccc3c2=O)ccc1Cl`: the Potency entry was “inactive”.

Take `CCOc1ccc(-c2ccc(Cn3c(CC(C)(C)C(=O)O)c(SC(C)(C)C)c4cc(OCc5ccc(C)cn5)ccc43)cc2)cn1`: the Potency was 17.8 µM (active).

On to `Fc1cc(C2=Nn3c(COc4ccc(Cl)cc4Cl)nnc3S/C2=C\c2ccc(-c3ccc(Cl)cc3)o2)c(Cl)cc1Cl`, for which the Potency result was “inactive”.

Turning to `Cc1cc(OCCCc2c(C(=O)O)n(Cc3cccnc3)c3c(-c4c(COc5ccc(N6CCN([S+](C)(=O)[O-])CC6)cc5)nn(C)c4C)cccc23)cc(C)c1Cl`, the Potency was 14.1 µM (active).

Regarding `CCCCCCOc1cc2c(cc1N(C)c1ncc(C(=O)O)cn1)C(C)(C)CCC2(C)C`, the Potency is 22.4 µM (active).

Consider `Cc1cccc(C(=O)Nc2ccc(C(=O)OCc3cc(=O)n4nc(C5CC5)sc4n3)cc2)c1`, for which the Potency is 15.8 µM (active).

Consider `O=c1c(O)c(-c2ccc(O)c(O)c2)oc2cc(O)cc(O)c12`, for which the Potency result is “inactive”.

Regarding `Cc1cc(-c2ccc(N=Nc3c(S(=O)(=O)O)cc4cc(S(=O)(=O)O)cc(N)c4c3O)c(C)c2)ccc1N=Nc1c(S(=O)(=O)O)cc2cc(S(=O)(=O)O)cc(N)c2c1O`, the Potency result was “inactive”.

As for `CCCCCc1ccc(/C=C/C(=O)Nc2cc(Cl)ccc2C(=O)O)cc1`, the Potency is 35.5 µM (active).

`CC(C)C1=CCC(C)(O)C(OC2OC(CO)C(O)C(O)C2O)C1` (stereo not given): the Potency entry was “inactive”.

Take `COc1cc(Nc2nc3ccccc3nc2NS(=O)(=O)c2cccc(NC(=O)c3ccc(C)c(OC)c3)c2)cc(OC)c1`: the Potency is 4.47 µM (active).

For `C[C@@H](NC(=O)c1ccc(Cl)cc1)c1c(-c2ccc(F)cc2)noc1C(=O)O`, the Potency result is “inactive”.

Turning to `O=C(O)Cn1nnc(-c2ccc(OCc3cccc(C(F)(F)F)c3)cc2)n1`, the Potency entry was “inactive”.

For `COc1ccc(NS(=O)(=O)c2ccc3c(c2)[C@H]2C=CC[C@H]2[C@@H](c2ccc(C(=O)O)cc2)N3)cc1`, the Potency result is “inactive”.

With `Cc1ccc(NC(=O)c2ccc3c(O)c(S(=O)(=O)c4ccc(Cl)cc4)c(=O)[nH]c3c2)cc1`, the Potency entry is “inactive”.

As to `CCCCCCCCc1ccc(CCC(N)(CO)CO)cc1`, the Potency is 10 µM (active).

In the case of `O=C(O)C1(Cc2cccc(Nc3nccs3)n2)CCC(Oc2cccc(Cl)c2F)CC1` (stereo not given), the Potency was 17.8 µM (active).

For `CC1(COc2ccc(CC3SC(=O)NC3=O)cc2)CCCCC1` (stereo not given), the Potency is 31.6 µM (active).

For `Cc1oc2c(cc(NS(=O)(=O)c3ccc(Br)cc3)c3ccccc32)c1C(=O)OCc1ccccc1`, the Potency result was “inactive”.

Regarding `CC(C)c1cccc2c(-c3ccccc3)cc(-c3ccc(-c4ccc(C(=O)O)cc4)[nH]3)nc12`, the Potency is 25.1 µM (active).

Regarding `Cc1ccc(S(=O)(=O)Nc2cc(SCC(=O)O)c(O)c3ccccc23)cc1[N+](=O)[O-]`, the Potency was 8.91 µM (active).

Turning to `CCOc1nc2cccc(C(=O)OC(C)OC(=O)OC3CCCCC3)c2n1Cc1ccc(-c2ccccc2-c2nn[nH]n2)cc1` (stereo not given), the Potency is 15.8 µM (active).

With `COc1ccc(S(=O)(=O)Nc2cc(-c3c(O)ccc4ccccc34)c(O)c3ccccc23)cc1`, the Potency is 10 µM (active).

Turning to `CC(C)=CCOc1ccc(/C=C/C(=O)c2ccc(OCC=C(C)C)cc2OCC(=O)O)cc1`, the Potency is 25.1 µM (active).

As for `Cc1ccc(NC(=O)c2ccc3c(O)c(S(=O)(=O)c4ccccc4)c(=O)[nH]c3c2)cc1Cl`, the Potency entry was “inactive”.

On to `O=S(=O)(Nc1cc(Cl)c(Oc2cnc3ccccc3c2)c(Cl)c1)c1ccc(Cl)cc1Cl`, for which the Potency was 12.6 µM (active).

On to `CCOc1ccc(C(=O)Nc2cccc(C(=O)OCc3cc(=O)n4nc(C5CC5)sc4n3)c2)cc1`, for which the Potency was 11.2 µM (active).

`CCOC(=O)c1ccc(N2C(=O)c3n[nH]c(-c4cccs4)c3C2c2ccc(C(C)(C)C)cc2)cc1` (stereo not given): the Potency was 10 µM (active).

As to `O=C(O)c1ccc(CCCc2ccc(OCCc3ccc(F)cc3)cc2)o1`, the Potency was 31.6 µM (active).

For the molecule `Cc1nc(N=Nc2cc(S(=O)(=O)O)c3cc([N+](=O)[O-])cc(S(=O)(=O)O)c3c2)c(COP(=O)(O)O)c(C=O)c1O`, the Potency entry is “inactive”.

For the molecule `COc1cccc(C(=O)Nc2ccc(C(=O)OCc3cc(=O)n4nc(C5CC5)sc4n3)cc2)c1`, the Potency is 5.62 µM (active).

For `O=C(O)c1cc(O)c2cccc(O)c2c1O[C@@H]1O[C@H](CO)[C@@H](O)[C@H](O)[C@H]1O`, the Potency entry is “inactive”.

On to `CCOc1ccc(-c2cc(NC(=O)c3c(F)cccc3F)c(C(=O)O)s2)cc1`, for which the Potency was 5.01 µM (active).

In the case of `O=C(O)c1ccc(S(=O)(=O)N(Cc2ccc(OC(F)(F)F)cc2)c2ncc(C(F)(F)F)cc2Cl)cc1`, the Potency is 25.1 µM (active).

As for `CC(=O)C(N=Nc1ccc(S(=O)(=O)Nc2ccccn2)cc1)C(=O)Nc1ccc(Cl)cc1` (stereo not given), the Potency result is “inactive”.

As for `O=C(Nc1ccc(S(=O)(=O)Nc2nccs2)cc1)C(c1ccccc1)c1ccccc1`, the Potency result was “inactive”.

For the molecule `CCCCCCCOc1cc2c(cc1/C(C)=C/c1ccc(C(=O)O)cc1)C(C)(C)CCS2(=O)=O`, the Potency was 15.8 µM (active).

In the case of `CC1(C(=O)O)NCCc2cc(O)c(O)cc21` (stereo not given), the Potency result was “inactive”.

Consider `Cc1c(C)n(Cc2ccc(-c3ccccc3C(=O)O)cc2)c2ccc(C(=O)N[C@@H](C)c3ccc([N+](=O)[O-])cc3)cc12`, for which the Potency is 35.5 µM (active).

Consider `O=C(O)c1cnn(-c2nc3cc(OC(F)(F)F)c(Cl)cc3[nH]2)c1`, for which the Potency result is “inactive”.

The record behind these values is PubChem BioAssay AID1347156 (National Center for Advancing Translational Sciences (NCATS), 2019).
